SMILES strings stand for the structures. Hit rate of the full screen: of about 2,100 compounds, about 940 (45%) were called active. Inconclusive results (about 48%) are left out. Calls follow the shape of the dose curve; as a rule, active = well fitted inhibition curve with a large enough effect; inconclusive = small, poorly fitted or top-dose-only effect; inactive = no such curve, though single readings can be large or run the other way. The set was probably picked from earlier hits. The list shows a part of the results.
Potency is read from the fitted curve at half-maximal effect.

The experiment in a line: Confirmatory qHTS for Inhibitors of ATXN expression. Also: nearly all actives have a fitted effect of over 65% in size. The conditions noted are these: ATXN2-luciferase reporter cells, luminescence, 24 h; series mostly up to 11.5 µM. In a few lines:
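A titration, incubated 24 h with reporter cells expressing ATXN2-luciferase. Luminescence (SteadyGlo) gives ATXN2 expression, multiplexed GF-AFC fluorescence gives viability; normalised to DMSO and medium-only wells.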
(Quantitative high-throughput screening tests each substance at several concentrations.)
Turning to `COc1ccc(CC2C(=O)NC(C)C(=O)N(C)C3Cc4ccc(cc4)Oc4cc(ccc4O)CC(C(=O)NC(C)C(=O)NC(C)C(=O)N2C)N(C)C3=O)cc1` (stereo unspecified), the Potency is 0.251 µM (active).
The same measure for `Cc1n(Cc2ccccc2)c2ccccc2[n+]1Cc1ccccc1`: “inactive”; for `Cc1ccc2cc(C3C(C#N)=C(N)Oc4c3ccc3cccnc43)c(=O)[nH]c2c1` (stereo unspecified): 6.31 µM (active); for `NC(c1ccccc1)c1csc(NC(=O)Nc2ccccc2Oc2ccccc2)n1` (stereo unspecified): 3.16 µM (active).
For `Cc1ccc(CN2CCC(c3cc(-c4ccc(Cl)cc4)n[nH]3)CC2)cc1`, the Potency was 28.2 µM (active).
To `C/C(=N\OCC(=O)N/N=C/c1ccccc1O)c1cccs1` belongs 12.6 µM (active); to `O=C(Nc1c(Cl)cccc1Cl)Oc1cccc2cccnc12`, 10 µM (active); to `CC(=O)c1sc(C(C)(C)C)cc1NC(=O)/C=C/C(=O)O`, 17.8 µM (active).
For `CC(C)CCn1c(N)c(S(=O)(=O)c2cccs2)c2nc3ccccc3nc21`, the Potency was 3.16 µM (active).
For the compound `CCn1c2ccccc2c2cc(/C=N/NC(=O)c3ccncc3)ccc21`, the Potency was 1.41 µM (active).
Turning to `CC(C)C1Cc2c(sc3[nH]c(=S)n(Cc4ccccc4)c(=O)c23)CO1` (stereo unspecified), the Potency is 12.6 µM (active).
To `Cc1ccc(C(C)C)c(OCc2ccc(C(=O)N/N=C/c3cccc(O)c3O)cc2)c1` belongs 2.82 µM (active); to `Cn1c2c(c(=O)[nH]c1=O)C(c1cccc(O)c1)C1=C(N2)c2ccccc2C1=O` (stereo unspecified), 3.98 µM (active).
The same measure for `COc1ccc(/C=N/NC(=O)c2cccc([N+](=O)[O-])c2)c2ccccc12`: 3.16 µM (active).
To `Nc1ccc2c(c1)OC1(CCCC1)O2` belongs 0.316 µM (active).
As to `Cc1nnc(N/N=C/c2ccccn2)[nH]c1=O`, the Potency is 1.41 µM (active).
In the case of `CCN(CC)C(=O)C1=C(C)N(CCC2=CCCCC2)C(=O)C(CC(=O)NC(c2ccccc2)c2ccccc2)C1` (stereo unspecified), the Potency result was “inactive”.
To `CCCc1cc(=O)n2[nH]cc(-c3ccc(Cl)cc3)c2n1` belongs 2.82 µM (active); to `NS(=O)(=O)c1ccc(N2N=C(c3ccccc3)CC2c2ccc(F)cc2)cc1` (stereo unspecified), “inactive”; to `CC(=O)c1sc(NC(=O)c2cc(-c3ccccc3)nn2-c2ccccc2)nc1C`, “inactive”.
The same measure for `COc1ccc(-c2nc(NC(=O)C3CC(=O)N(c4ccc5c(c4)OCCO5)C3)sc2C)cc1` (stereo unspecified): 8.91 µM (active).
The same measure for `CC(=NNc1nc2ccccc2o1)c1ncccn1`: 0.199 µM (active).
Regarding `CCn1c2ccccc2c2cc(NC(=O)COC(=O)c3ccccc3F)ccc21`, the Potency was 2 µM (active).
The same measure for `Cc1cc(C(=O)N/N=C/c2cc(Br)ccc2OC(=O)c2ccccc2)n[nH]1`: 2.51 µM (active); for `C(=N\Nc1ccc2nncn2n1)/c1ccccn1`: 17.8 µM (active).
To `CC(C)(C)c1cc(C(=O)N/N=C/c2ccc([N+](=O)[O-])s2)n[nH]1` belongs 5.01 µM (active); to `CS/C(=C\[N+](=O)[O-])Nc1ccc(OC(F)(F)F)cc1`, 11.2 µM (active); to `C=CCn1c(COc2ccccc2)nnc1SC(C)C(=O)N/N=C/c1cc(Cl)ccc1O` (stereo unspecified), 3.98 µM (active).
To `COc1cc2c3nnc(-c4ccc(F)cc4)c-3cn(Cc3ccccc3F)c2cc1OC` belongs 2 µM (active).
As to `CC(C)(C)c1ccc(CC(=O)N2CCC2(C)C(=O)Nc2cnc3ccccc3c2)cc1` (stereo unspecified), the Potency entry was “inactive”.
To `CCn1c2ccccc2c2cc(NC(=O)COC(=O)c3cc(S(=O)(=O)N4CCCCC4)ccc3Cl)ccc21` belongs 1.58 µM (active); to `Cc1ccc(C)c(NC(=O)CSc2n[nH]c(-c3ccccn3)n2)c1`, 22.4 µM (active).
To `Cc1onc(-c2c(Cl)cccc2Cl)c1C(=O)N/N=C(\N)COc1ccc(Cl)cc1` belongs 2.51 µM (active).
The same measure for `COc1cnc(-c2ccccn2)nc1Oc1ccc(Cl)c2ccccc12`: 3.16 µM (active); for `CC(=O)Nc1sc2c(c1-c1nc3ccccc3s1)CN(C(C)C)CC2`: 10 µM (active).
On to `COc1cccc(C(=O)Nc2nc(-c3ccc(S(=O)(=O)N4CCOCC4)cc3)cs2)c1`, for which the Potency was 1.58 µM (active).
Take `O=C(Nc1ccccc1Cl)N1CCCN(c2nc(-c3ccccc3)ns2)CC1`: the Potency was 15.8 µM (active).
Take `CC(=O)N(C1=C(Cl)C(=O)c2ccccc2C1=O)C1CCCCC1`: the Potency is 8.91 µM (active).
The same measure for `CC(C)(C)c1cc[n+](C2=C([O-])c3ccccc3C(=O)/C2=N\S(=O)(=O)c2cccs2)cc1`: 1.12 µM (active); for `C/C(=N\Nc1cc(N2CCOCC2)nc(C)n1)c1cccc([N+](=O)[O-])c1`: “inactive”.
For the compound `COCCCNCCCOc1ccc(Cl)cc1C(C)(C)C`, the Potency was 15.8 µM (active).
To `CC(C)COc1cccc(C(=O)N(CC(=O)Nc2ccccc2C(F)(F)F)Cc2ccco2)c1` belongs 3.16 µM (active); to `O=S(=O)(Nc1cccc2cccnc12)c1ccccc1`, 1.58 µM (active).
The same measure for `CCCCCn1c(CN2CCN(c3cccc(Cl)c3)CC2)nc2c1c(=O)[nH]c(=O)n2C`: 25.1 µM (active).
For the compound `O=c1nc(N/N=C/c2ccccn2)cn[nH]1`, the Potency was 28.2 µM (active).
To `Cc1ccsc1/C=C/C1=Cc2c(sc(NC(=O)CSc3n[nH]c(N)n3)c2C#N)C(C)(C)C1` belongs “inactive”; to `CCCCNC(=NCc1cccc(C(F)(F)F)c1)Nc1ccccc1`, 3.16 µM (active).
The same measure for `Cc1nnc(SC(C)C(=O)Nc2ccc(Cl)cn2)n1Cc1ccccc1` (stereo unspecified): “inactive”; for `CC(=NNC(=O)c1ccncc1)c1ccc(O)cc1O`: 12.6 µM (active).
The same measure for `CC(=O)NC(c1ccco1)c1ccc2cccnc2c1O` (stereo unspecified): 1.41 µM (active); for `COc1ccc(N2CCN(C(=O)c3cc4c(C)nc5ccccc5c4o3)CC2)cc1`: 25.1 µM (active).
For `O=C(N/N=C/c1ccc(O)cc1O)c1ccc(CN2C(=O)c3cccc4cccc2c34)cc1`, the Potency was 2 µM (active).
The same measure for `Cc1nc(SCC(=O)Nc2ccc(S(=O)(=O)N3CCOCC3)cc2)c2c(C)c(C)sc2n1`: 3.98 µM (active).
The same measure for `O=C(/C=C\c1ccco1)Nc1nc(-c2ccc3ccccc3c2)cs1`: “inactive”; for `CC(C)c1ccc(S(=O)(=O)c2cc3cc(Br)ccc3oc2=O)cc1`: 25.1 µM (active); for `COc1ccc(CC(N)c2csc(NC(=O)c3ccccc3OC)n2)cc1` (stereo unspecified): “inactive”.
The same measure for `CCCCCCn1c2c(c(=N)c3c1CCC3)CCC2`: 3.98 µM (active); for `Cn1cc(SCC(=O)Nc2nc3ccccc3s2)c2ccccc21`: 3.16 µM (active).
For `Cc1cccc2sc(NNC(=O)c3ccc(S(=O)(=O)N4CCCC(C)C4)cc3)nc12` (stereo unspecified), the Potency was 7.94 µM (active).
As to `Cc1ccc2nc(N(CCCN(C)C)C(=O)c3ccc(S(=O)(=O)N4CCCCCC4)cc3)sc2c1`, the Potency was 3.16 µM (active).
To `Cc1[nH]c(=O)c(C(=O)/C=C/c2ccccc2)c2c1CCCC2` belongs 7.94 µM (active); to `O=C(CC1NCCc2ccccc21)Nc1ccc(Cl)cc1` (stereo unspecified), “inactive”; to `Cc1ccc(-c2cc(C(=O)N/N=C/c3ccccc3O)n[nH]2)o1`, 7.08 µM (active).
On to `CCCC(=O)NC(c1ccccc1)c1ccc2cccnc2c1O` (stereo unspecified), for which the Potency is 2.82 µM (active).
To `Cc1ccc(C(=O)NCCN2C3=NC[C@@H](Cc4ccccc4)N3C[C@H]2Cc2ccc(O)cc2)cc1Br` belongs 2.82 µM (active); to `NC(Cc1ccc(F)cc1)c1csc(NC(=O)NC(c2ccccc2)c2ccccc2)n1` (stereo unspecified), 28.2 µM (active).
The same measure for `Cc1cccc(C2=NN(c3ccccc3)[C@H](CO)[C@H]2c2ccc(Cl)cc2)c1`: “inactive”; for `CCOC(=O)c1ccc(NC(=O)C2CCCN(S(=O)(=O)c3ccc(F)cc3)C2)cc1` (stereo unspecified): 28.2 µM (active); for `CCOc1ccccc1C(=O)Nc1ccc2nc(N3CCN(c4ncccn4)CC3)cc(C)c2c1`: 7.94 µM (active).
As for `CCc1nc2ccc(C(=O)NCCOc3ccc(OC)cc3)cn2c1N(CCC(C)C)CCN(C)C`, the Potency is 3.98 µM (active).
The same measure for `CCN1CCN(c2ccc(S(=O)(=O)N3CCCCC3)cc2NC(=O)/C=C/c2ccc([N+](=O)[O-])cc2)CC1`: 2 µM (active).
As to `CCCC(=O)Nc1ccc2nc(SCC(=O)N3CCCC3)sc2c1`, the Potency entry was “inactive”.
For `CC1CCN(Cc2c(C(=O)N/N=C/c3cc(Br)ccc3O)nnn2-c2nonc2N)CC1`, the Potency was 0.794 µM (active).
The same measure for `COc1cc(C(=O)N/N=C(\c2ccccc2)c2ccccn2)cc(OC)c1OC`: 0.355 µM (active); for `CCC(=O)NC(C)c1cc(Cl)c2cccnc2c1O` (stereo unspecified): 1.78 µM (active); for `Cc1cc(C(=O)N/N=C/c2cc(Br)cc(Br)c2OC(=O)c2cccc(F)c2)n[nH]1`: 3.16 µM (active).
To `COc1ccc(CNc2ncnc3c2[nH]c2ccccc23)cc1` belongs 8.91 µM (active); to `CC1CCCCC1NC(=O)/C(C#N)=C/C=C/c1ccccc1[N+](=O)[O-]` (stereo unspecified), 3.16 µM (active); to `Cc1ccnc(N2C(=O)c3cccc4c([N+](=O)[O-])ccc(c34)C2=O)c1`, 28.2 µM (active).
The same measure for `Cn1c(NCCN2CCCC2)nc2cc(-c3ccsc3)sc2c1=O`: 28.2 µM (active); for `O=C(/C=C/NNC(=O)c1ccccc1)c1ccc([N+](=O)[O-])cc1`: 3.16 µM (active); for `Cc1cc(C)n(CCC(=O)N/N=C/c2ccc(O)cc2O)n1`: 3.16 µM (active).
In the case of `O=C(CSCC(=O)Nc1ccccc1)N/N=C/c1c(O)ccc2ccccc12`, the Potency was 0.708 µM (active).
To `CCCCC(=O)N(CCOC)c1nnc(-c2ccccc2C)s1` belongs “inactive”.
With `COc1ccc(N2C3=C(CC4=C2CC(C)(C)CC4=O)C(=O)CC(C)(C)C3)cc1`, the Potency entry is “inactive”.
The same measure for `CCCC[C@@H](CNC)NC[C@H](NCCCCC1CCCCC1)C(C)C`: 28.2 µM (active); for `O=C(Nc1ccc(NC(=O)c2ccco2)cc1)c1ccc2c(c1)OCCO2`: 14.1 µM (active); for `Cc1ccn2c(Nc3ccccc3)c(-c3ccccn3)nc2c1`: 0.708 µM (active).
The same measure for `COc1cccc(CN(C)C(=O)c2ccc(OCC(=O)Nc3cccc(C(F)(F)F)c3)c(OC)c2)c1`: 15.8 µM (active).
To `COc1ccccc1C(=O)NNC(=S)NC(=O)c1ccco1` belongs 6.31 µM (active); to `O=C(NN=Cc1ccc(O)cc1O)c1ccccc1NS(=O)(=O)c1cccs1`, 2.82 µM (active).

Source of the values: PubChem BioAssay AID1745848 (National Center for Advancing Translational Sciences (NCATS), 2022).
